# Reference: PubChem BioAssay AID639 (Emory University Molecular Libraries Screening Center, 2007)
# About 1,200 (1.4%) of roughly 86,000 compounds were called active. Cut-off read from the data, not from the text of the source: active = activity above about 200%; inactive = the rest. Shown is part of a subset that was picked to be rich in actives.
# Target: Estrogen receptor (Homo sapiens) (UniProt P03372)
# Assay: ERα coactivator recruitment potentiators – biochemical, TR-FRET, ERα LBD, low estradiol, primary screen (AID 639);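 note: binding measured in presence of low estradiol as agonist stimulus; 0% = peptide alone without receptor and 100% = receptor with peptide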
# Settings: TR-FRET ERalpha-LBD/SRC-Cy5 coactivator binding, 2 h; at 25.6 µM; stronger effect = higher value; 100 = basal binding, no effect
# Sequence of Estrogen receptor (Homo sapiens) (P03372 whole entry, looked up, the tested form may be a part): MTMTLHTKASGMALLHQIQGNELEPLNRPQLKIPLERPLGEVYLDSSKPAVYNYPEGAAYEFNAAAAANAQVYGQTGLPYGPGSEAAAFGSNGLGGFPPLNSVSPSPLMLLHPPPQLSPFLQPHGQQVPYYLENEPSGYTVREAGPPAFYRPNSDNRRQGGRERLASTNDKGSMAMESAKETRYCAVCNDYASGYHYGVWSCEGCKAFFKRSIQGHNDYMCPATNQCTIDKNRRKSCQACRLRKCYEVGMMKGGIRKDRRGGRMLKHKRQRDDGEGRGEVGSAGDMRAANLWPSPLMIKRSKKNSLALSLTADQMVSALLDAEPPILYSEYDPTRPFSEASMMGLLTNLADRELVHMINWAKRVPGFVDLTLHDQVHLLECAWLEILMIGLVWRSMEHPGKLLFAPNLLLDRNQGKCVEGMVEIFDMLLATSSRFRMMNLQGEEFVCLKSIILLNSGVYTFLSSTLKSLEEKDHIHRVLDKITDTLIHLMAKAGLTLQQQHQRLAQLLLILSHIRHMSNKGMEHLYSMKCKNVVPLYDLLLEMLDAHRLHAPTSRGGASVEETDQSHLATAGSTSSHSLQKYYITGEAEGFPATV
row,Structure (SMILES),coactivator binding (% of control)
1,Cc1cccc(OCCCC(=O)Nc2ccc(S(=O)(=O)N3CCCC3)cc2)c1,94.6% (inactive)
2,COc1ccc(C2CC(c3cccs3)=Nc3ccccc3S2)cc1OC (stereo unspecified),94.7% (inactive)
3,COc1ccc(CC(=O)Nc2ccc(-c3nnc(-c4ccccc4)o3)cc2)cc1,184% (inactive)
4,CCCCc1nc(NCCN)c(C#N)c2c1CSC(C)(C)C2,85.4% (inactive)
5,CCS(=O)(=O)N1CCC(C(=O)N2CCN(c3ccccc3)CC2)CC1,103% (inactive)
6,COC(=O)C(C(=O)Nc1cccc(C)n1)C1CCCCCC1 (stereo unspecified),76.6% (inactive)
7,CCN1CCN(Cc2c(O)ccc3c(=O)c(-c4ccc(OC)c(OC)c4)c(C(F)(F)F)oc23)CC1,109% (inactive)
8,COCCn1c(SCc2nnc(-c3ccc(OC)c(OC)c3)o2)nc2sc3c(c2c1=O)CCC3,94.4% (inactive)
9,CC1CCCC(C)N1CCCNC(=O)c1cc2c(=O)n(C)c3ccccc3c2n1C (stereo unspecified),74.4% (inactive)
10,COC(=O)COc1ccc(S(=O)(=O)N2CCOCC2)cc1,108% (inactive)
11,CCCCCN1CC(O)=C(c2ccccc2)C1=N,30.5% (inactive)
12,CCc1ccc(CNC(=O)C2CC(=O)N(CCc3ccc(C)cc3)C2)cc1 (stereo unspecified),115% (inactive)
13,Cc1ccc(C2=CSC3=NS(=O)(=O)CCN23)cc1C,100% (inactive)
14,Nn1c(Cc2cccc3ccccc23)nnc1SCC(=O)N1CC(=O)Nc2ccccc21,63.7% (inactive)
15,c1ccc(-c2noc(-c3cccs3)n2)nc1,118% (inactive)
16,CCN1C(=O)/C(=C\N2CCOCC2)SC1=S,93% (inactive)
17,CC(N)C12CC3CC(CC(O)(C3)C1)C2 (stereo unspecified),105% (inactive)
18,CCOc1ccc(N=C2NC(=O)S/C2=C\c2ccc(O)cc2)cc1,179% (inactive)
19,C#CCN(N(C)c1ncc(C(F)(F)F)cc1Cl)S(=O)(=O)c1ccc2ccccc2c1,165% (inactive)
20,COc1ccc(C2(CNC(=O)C(c3ccccc3)c3ccccc3)CCOCC2)cc1OC,103% (inactive)
21,COc1ccc(OC)c(C(=O)CSc2nnc(-c3cccs3)o2)c1,125% (inactive)
22,CC(C)OCCCNC(=O)C1CC(=O)N(C2CCCCCCC2)C1 (stereo unspecified),80.7% (inactive)
23,CCCC1(C(=O)OCC)NC(c2ccc(N(C)C)cc2)C2C(=O)N(c3ccc4c(c3)OCCO4)C(=O)C21 (stereo unspecified),117% (inactive)

row,Structure (SMILES),coactivator binding (% of control)
1,COc1ccc(C(C)=O)cc1CN1C(=O)NC2(CCCCC2C)C1=O (stereo unspecified),128% (inactive)
2,O=C(OC1CCCCC1=O)c1cccc(S(=O)(=O)NCc2ccccc2)c1 (stereo unspecified),96.6% (inactive)
3,CCn1c(SCC(=O)Nc2cccc(F)c2)nnc1-c1cc2cc(Br)ccc2o1,476% (active)
4,CCOc1ccccc1C1C(C(=O)OC)=CN(C)C=C1C(=O)OC,93.7% (inactive)
5,N#CC(=C1CCCC1)c1nc(-c2ccc(Cl)cc2)cs1,103% (inactive)
6,Cc1cc(C)c2c(n1)nn1c(N3CCN(c4cccc(Cl)c4)CC3)cc(C)nc21,169% (inactive)
7,CCCn1c(SCC(=O)Nc2cccc(C(=O)OCC)c2)nnc1-c1ccoc1C,97.2% (inactive)
8,CC(=O)Nc1ccc(S(=O)(=O)NCCc2ccccc2)cc1,98.9% (inactive)
9,Cc1cc(C)n(-c2nc(SCC(=O)N3CCCC3)c3c4c(sc3n2)CCCC4)n1,93.8% (inactive)
10,CC(=O)c1ccc(S(=O)(=O)N2CCN(c3nc4c(C)c(C)ccc4cc3C#N)CC2)cc1,225% [fluorescence artefact?] (active)
11,Cc1cccc(NC(=O)c2sc3nc4c(c(-c5ccco5)c3c2N)CCC4)c1,104% (inactive)
12,COC(=O)c1ccccc1NC(=O)Cc1ccccc1OC,120% (inactive)
13,CCOC(=O)c1cnc(SCC(=O)Nc2cccc(OC)c2)nc1N,113% (inactive)
14,Cn1c(=O)c2c(ncn2CC(COCc2ccccc2Cl)OCc2ccccc2Cl)n(C)c1=O (stereo unspecified),112% (inactive)
15,CCSc1nc(-c2ccc(OC)cc2)cc(-c2ccc(OC)cc2)c1C#N,371% [fluorescence artefact?] (active)
16,O=C(NCc1ccco1)c1cccn2c(=O)c3cc(Br)ccc3nc12,232% [fluorescence artefact?] (active)
17,COC(=O)c1ccc(NC(=O)C23CC4CC(C2)CC(n2cnc(Cl)n2)(C4)C3)cc1,101% (inactive)
18,CCCOc1ccc(N2C(=O)CC(N(CCc3ccc(S(N)(=O)=O)cc3)C(C)=O)C2=O)cc1 (stereo unspecified),126% (inactive)
19,COc1ccc(CN(C(=O)CSc2nnc(-c3ccc(OC)c(OC)c3)o2)c2ccc(F)cc2)cc1,95.1% (inactive)
20,CC(Oc1ccc(Cl)cc1)C(=O)Nc1ncccn1 (stereo unspecified),220% (active)
21,Cc1cccc(S(=O)(=O)CC(=O)Nc2nc(-c3ccccc3)cs2)c1,103% (inactive)
22,CSc1nnc2c(n1)OC(c1ccsc1)N(C(C)=O)c1ccccc1-2 (stereo unspecified),348% (active)
23,COc1ccc(-c2nn3c(-c4ccccc4)nnc3s2)cc1OC,123% (inactive)

row,Structure (SMILES),coactivator binding (% of control)
1,N#CC(=C1SC=CS1)c1nc(-c2ccccc2)cs1,206% (active)
2,CC1Cc2ccccc2N1C(=O)c1cc2sccc2n1Cc1ccccc1 (stereo unspecified),200% (inactive)
3,CCOc1ccc(CNC(=O)C2CCC(=O)N2C2CCCC2)cc1OC (stereo unspecified),131% (inactive)
4,CCOC(=O)c1csc(NC(=O)c2ccc(S(=O)(=O)N3CCCC3)cc2)n1,108% (inactive)
5,CCc1nnc(NC(=O)CSc2nc3ccccc3c(=O)n2CCCOC)s1,102% (inactive)
6,O=S(=O)(NC1CCCCC1)c1ccc(F)c2ccccc12,91.4% (inactive)
7,COC(=O)c1nc2ccccc2s1,116% (inactive)
8,CCN1C(=O)/C(=C\N2CCN(c3cccc(Cl)c3)CC2)SC1=S,413% [fluorescence artefact?] (active)
9,N=c1c2c3c(sc2nc2n1CCCCC2)CCCC3,113% (inactive)
10,Cc1ccc(C)c(N2C(=O)CS/C2=N\NC(=O)c2ccccc2Cl)c1,102% (inactive)
11,CCOc1ccc(CC(=O)Nc2ccc(S(=O)(=O)Nc3cc(C)on3)cc2)cc1OCC,311% [fluorescence artefact?] (active)
12,COc1cc(Cl)c(C)cc1NC(=O)CSc1nnc(-c2cccnc2)n1Cc1ccco1,90.9% (inactive)
13,CC(=O)c1cccc(NC(=O)C2CCCN2S(=O)(=O)c2cccc3nsnc23)c1 (stereo unspecified),87.3% (inactive)
14,CC1Cc2ccccc2N1C(=O)CSc1nnc(-c2ccc(S(=O)(=O)N3CCCCC3)cc2)o1 (stereo unspecified),304% (active)
15,COc1ccc(N2CCN(C(=O)CSc3nc4cc(OC)c(OC)cc4cc3C#N)CC2)cc1,101% (inactive)
16,CCOC(=O)c1cnc(-n2nc(C)cc2C)nc1-n1nc(C)cc1C,116% (inactive)
17,CC1(C)CC(=O)C=C(N2CCCC2)C1,101% (inactive)
18,COC(=O)CSc1nc(C)c2ccc(OC)cc2n1,100% (inactive)
19,CC(C)C(OC(=O)c1cccs1)C(=O)NC1CCCCC1 (stereo unspecified),115% (inactive)
20,NC(=O)c1sc2nc3c(c(-c4ccccc4)c2c1N)CCC3,80.3% (inactive)
21,COc1ccc(-c2nnc(SCC(=O)c3ccc4c(c3)OCCO4)o2)cc1,335% [fluorescence artefact?] (active)
22,O=C(Oc1ccc(-c2nc(-c3ccccn3)no2)cc1)c1ccccc1,210% (active)
23,COCCNC(=O)Cn1cc(C(=O)c2cccs2)c2ccccc21,102% (inactive)

row,Structure (SMILES),coactivator binding (% of control)
1,COc1ccccc1N1CC(O)=C(c2nc3ccccc3s2)C1=N,87.9% (inactive)
2,CCOc1ccc(NC(=O)Nc2cc(C)on2)cc1,107% (inactive)
3,Nn1cnnc1N/N=C/c1cc([N+](=O)[O-])c(Cl)cc1Cl,600% [fluorescence artefact?] (active)
4,CCC(=O)Nc1nc2ccccc2n1Cc1ccccc1C,117% (inactive)
5,CC1CCC(NC(=O)c2ccc(N3CCCC3=O)cc2)CC1 (stereo unspecified),143% (inactive)
6,O=C(CN1CCCCC1)N1c2ccccc2Sc2ccc(C(F)(F)F)cc21,113% (inactive)
7,CCOc1ccc(-n2c(N)c(C(=O)NCC3CCCO3)sc2=S)cc1 (stereo unspecified),99.2% (inactive)
8,COc1ccc(C(=O)Cn2nnc(-c3ccc(N4CCOCC4)cc3)n2)cc1OC,240% (active)
9,COc1ccc(-n2ncc3c(N4CCCc5ccccc54)ncnc32)cc1,97.2% (inactive)
10,COCCNC(=O)COc1ccccc1C,118% (inactive)
11,CCC(c1nnnn1C1CCCC1)N1CCN(C(=O)c2ccco2)CC1 (stereo unspecified),240% [fluorescence artefact?] (active)
12,Cc1ccc(-c2csc(SCC(=O)Nc3cc(C)on3)n2)cc1,98.5% (inactive)
13,CSc1nc(N)c(C#N)c(-c2ccccc2Cl)c1C#N,214% [fluorescence artefact?] (active)
14,CCOc1ccc2cc(C#N)c(SCC(=O)OC)nc2c1,260% [fluorescence artefact?] (active)
15,O=C(NCc1ccco1)c1cc(-c2cccnc2)nc2ccc(Cl)cc12,128% (inactive)
16,CCOc1cccc(NC(=O)Cn2nc(-c3ccc4c(c3)OCCO4)ccc2=O)c1,214% (active)
17,CCCNC(=S)N1CCC(NC(=O)C23CC4CC(CC(C4)C2)C3)CC1,108% (inactive)
18,COc1ccc(C(=O)Nc2nc(-c3ccc(S(=O)(=O)N4CCOCC4)cc3)cs2)cc1,492% [fluorescence artefact?] (active)
19,CCOC(=O)c1c(N=CN(C)C)c(C#N)c2n1CCCC2,111% (inactive)
20,CC(Oc1ccc(Cl)cc1)C(=O)OCC(=O)Nc1ncc(Cl)cc1Cl (stereo unspecified),103% (inactive)
21,CCN(CC)C(=O)CSc1nnc(CNc2ccc(F)cc2)n1Cc1ccco1,86.8% (inactive)
22,CC1CCc2c(sc3nc4n(c(=O)c23)CCS4)C1 (stereo unspecified),96.2% (inactive)
